Several values for one entry are separate records, joined by “and”; a condition that tells them apart may be missing. Identical values can stand only once. Values without a mark were called inactive. Inconclusive results are not listed. Activity calls are given as the source filed them. Unless noted, calls follow the shape of the dose curve; as a rule, active = well fitted curve in the direction sought with a large enough effect in the repeat runs; inconclusive = weak or mixed curves; inactive = no such curve, though single readings can be large; an effect the other way counts as inactive or inconclusive.
Columns and labels:
[1] = qHTS assay to identify small molecule agonists of the hypoxia (HIF-1) signaling pathway - cell viability counter screen (AID 1224844; calls by dose curve; also: nearly all actives have a fitted effect of over 50% in size; also: potency is read from the fitted curve at half-maximal effect)
In short: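 ME-180 HRE-bla cells, 2,000/well, 0.5% dialyzed FBS; 5 hr settle, 17 hr compound at 37C/5% CO2; CCF4-AM reporter read first, then CellTiter-Glo luminescence after 30 min RT.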

[2] = qHTS assay to identify small molecule agonists of H2AX - cell viability counter screen (AID 1224847; calls by dose curve; also: nearly all actives have a fitted effect of over 30% in size; also: potency is read from the fitted curve at half-maximal effect; as to activity change, negative = cytotoxicity: top concentration of the series differs between compounds)
In short: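 We seed wild-type CHO-K1 cells overnight, treat them for 3 hr at 37C with compounds in 15-concentration series, and quantify remaining viability by CellTiter-Glo luminescence.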

[3] = qHTS assay to identify small molecule antagonists of the estrogen related receptor (ERR) signaling pathway from Tox21 library (AID 1224848); also: nearly all actives have a fitted effect of over 50% in size; also: potency is read from the fitted curve at half-maximal effect
In short: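 Cells: ERR line, 2,000/well; 6 h preincubation 37 C/5% CO2. Cpd in DMSO via pin tool; 18 h, 37 C. ONE-Glo, 30 min RT, luminescence.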

[4] = qHTS assay to identify small molecule agonists of the estrogen related receptor (ERR) signaling pathway from Tox21 library (AID 1224849; calls by dose curve; also: nearly all actives have a fitted effect of over 15% in size); conditions: ERR reporter cell line, ONE-Glo luciferase, 18 h; at 92.4 µM (top of the series) unless noted
In short: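 ERR cells, 6 h pre-incubation 37 C/5% CO2; cpd in DMSO pinned; 18 h 37 C; ONE-Glo added, 30 min RT; luminescence read. Agonist mode, qHTS.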

[5] = qHTS RealTime-Glo MT Cell Viability Assay in HepG2 cells - 24 hour (AID 1224867); also: nearly all actives have a fitted effect of over 50% in size; also: potency is read from the fitted curve at half-maximal effect
In short: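 qHTS, HepG2, 600 cells/well, RealTime-Glo (NanoLuc + prosubstrate) added with cells; 5 h preincubation; DMSO compound addition; 37 C; luminescence at 0/8/16/24/32/40 h.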

[6] = A CellTox Green Cytotoxicity Assay to monitor cytotoxicity in HEK293 cells - 0 hour (AID 1224869); also: nearly all actives have a fitted effect of over 50% in size
In short: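 Nonlytic real-time cytotoxicity: HEK293 + CellTox Green reagent plated, 5 h preincubation, pintool compound addition (23 nL in DMSO), 37 C for 40 h, fluorescence measured at successive time points.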

[7] = qHTS RealTime-Glo MT Cell Viability Assay in HepG2 cells - 40 hour (AID 1224870); also: nearly all actives have a fitted effect of over 50% in size; also: potency is read from the fitted curve at half-maximal effect
In short: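 HepG2 cells mixed with RealTime-Glo MT reagents (NanoLuc plus cell-permeant prosubstrate) were seeded at 600 cells/well, incubated 5 h at 37 C/5% CO2, then pinned with compounds in DMSO; nonlytic luminescence tracked viability during 40 h treatment.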

[8] = qHTS RealTime-Glo MT Cell Viability Assay in HEK293 cells - 32 hour (AID 1224868); also: nearly all actives have a fitted effect of over 50% in size; also: potency is read from the fitted curve at half-maximal effect
In short: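 Assay medium contained NanoLuc luciferase plus cell-permeant prosubstrate, added with HEK293 cells at 600 cells/well. After 5 h at 37 C/5% CO2 compounds were added; plates stayed at 37 C for 40 h with serial luminescence reads.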

[9] = qHTS assay to identify small molecule agonists of the hypoxia (HIF-1) signaling pathway (AID 1224846; active = well fitted activation curve with a large enough effect in the signal ratio in the repeat runs, not every such curve was filed as active; the % refers to the signal ratio)
In short: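 Cell line: CellSensor HRE-bla ME-180; 2,000 cells/well; 0.5% dialyzed FBS; 5 h preincubation; DMSO compound pin transfer; 17 h, 37C, 5% CO2; CCF4-AM added; bla FRET signal scored for activation.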
% is scaled to controls: 0 for no effect and ±100 for the full control effect.

SMILES | Potency [1] | Potency [2] | Potency [3] | activity change, positive = activation [4] | Potency [5] | Potency [6] | Potency [7] | Potency [8] | Potency [9] | activity change, negative = cytotoxicity [1] | activation [9] | cytotoxicity [6]
Oc1ccc2cc(SSc3ccc4cc(O)ccc4c3)ccc2c1 | inactive | 89.9 µM (active) | 61.2 µM (active) and 54.5 µM (active) | -64.5% and -58.9% | inactive | inactive | inactive | – | – | – | – | –
Cc1cc(O)c(C(C)(C)C)cc1Sc1cc(C(C)(C)C)c(O)cc1C | 9.75 µM (active) | 17.9 µM (active) | 13.7 µM (active) | -80.3% | 43.6 µM (active) | inactive | 48.9 µM (active) | 21.8 µM (active) | – | – | – | –
O=[N+]([O-])c1cc(Cl)c(Cl)c(Cl)c1Cl | inactive | inactive | – | -25.7% | inactive | inactive | inactive | – | inactive | – | – | –
CCCCCCCCNC(C)C(O)c1ccc(SC(C)C)cc1 (centres undefined) | 19 µM (active) | 43.8 µM (active) | 23.7 µM (active) | -63% [at 42.5 µM] | 13.4 µM (active) | inactive | 13.4 µM (active) | 9.52 µM (active) | – | – | – | –
CC(C)c1ccc2c(c1)CC[C@H]1[C@](C)(CN)CCC[C@]21C | 49 µM (active) | 89.8 µM (active) | 68.6 µM (active) | -75.7% | 13.8 µM (active) | inactive | 11 µM (active) | 11 µM (active) | – | – | – | –
O=S1(=O)CC(Cl)(Cl)C(Cl)(Cl)C1 | 3.89 µM (active) | 25.3 µM (active) | 15.4 µM (active) | -79.8% | 6.92 µM (active) | inactive | 6.16 µM (active) | – | – | – | – | –
C/C=C1/C(=O)C[C@H]2[C@@H]3CCC4=CC(=O)CC[C@]4(C)[C@H]3CC[C@]12C | inactive | inactive | – | – | – | inactive | inactive | 48.8 µM (active) | inactive | – | – | –
CN(C)c1ccc(C2(c3ccc(N(C)C)cc3)OC(=O)c3cc(N(C)C)ccc32)cc1 | inactive | inactive | inactive | -13.6% | – | inactive | – | inactive | – | – | – | –
CCCCCCCC/C=C/CCCCCCCC1=NCCN1CCO | 54.9 µM (active) | 101 µM (active) | 54.5 µM (active) | -79.9% | 17.4 µM (active) | inactive | 17.4 µM (active) | 19.5 µM (active) | – | – | – | –
OC1(c2ccc(Cl)c(C(F)(F)F)c2)CCN(CCCC(c2ccc(F)cc2)c2ccc(F)cc2)CC1 | 6.74 µM (active) | 55.2 µM (active) | 8.41 µM (active) | -71.9% [at 42.5 µM] | 9.52 µM (active) | inactive | 9.52 µM (active) | 9.52 µM (active) | – | – | – | –
CC(=O)N1CCN(c2ccc(OC[C@H]3CO[C@](Cn4ccnc4)(c4ccc(Cl)cc4Cl)O3)cc2)CC1 | 49 µM (active) | 101 µM (active) | 12.2 µM (active) | -79.4% | 49 µM (active) | inactive | 54.9 µM (active) | 24.5 µM (active) | – | – | – | –
Cc1onc(-c2c(Cl)cccc2Cl)c1C(=O)N[C@@H]1C(=O)N2[C@@H]1SC(C)(C)[C@@H]2C(=O)O | inactive | inactive | inactive | -4.23% [at 42.5 µM] | inactive | inactive | inactive | inactive | – | – | – | –
CCN1/C(=C/C=C/c2sc3ccccc3[n+]2CC)Sc2ccccc21 | – | 7.6 µM (active) | 0.231 µM (active) | -58.8% [at 19 µM] | – | – | – | 1.04 µM (active) | – | 19.1% [at 15.8 µM] | 0.484% [at 15.8 µM] | -12.5% [at 15.8 µM]
CC1=C(C(=O)OC(C)C)C(c2cccc([N+](=O)[O-])c2)C(C(=O)OC2CN(C(c3ccccc3)c3ccccc3)C2)=C(N)N1 (centres undefined) | 6.74 µM (active) | 55.2 µM (active) | 26.6 µM (active) | -68.1% [at 42.5 µM] | 21.3 µM (active) | inactive | 23.9 µM (active) | – | – | – | – | –
CCCCC(CC)COP(=O)(O)OCC(CC)CCCC (centres undefined) | 17.4 µM (active) and 5.49 µM (active) | inactive | 30.7 µM (active) and 27.3 µM (active) | -51.6% and -55.8% | inactive | inactive | inactive | – | – | – | – | –
COc1cc(-c2ccc(N=C=O)c(OC)c2)ccc1N=C=O | inactive | inactive | inactive | -0.106% [at 42.5 µM] | inactive | inactive | inactive | inactive | – | – | – | –
CCCCN(CCCC)C(=O)N(CCCC)CCCC | inactive | – | – | – | inactive | inactive | inactive | inactive | inactive | – | – | –
[Cl][Au]([Cl])[Cl] | 3.89 µM (active) | inactive | 3.06 µM (active) | -67.4% | 9.77 µM (active) | inactive | 8.71 µM (active) | – | – | – | – | –
CCCCc1oc2ccc(NS(C)(=O)=O)cc2c1C(=O)c1ccc(OCCCN(CCCC)CCCC)cc1 | 15.1 µM (active) | 43.8 µM (active) | 16.8 µM (active) | -64.5% [at 42.5 µM] | 9.52 µM (active) | inactive | 9.52 µM (active) | 9.52 µM (active) | – | – | – | –

— PubChem BioAssay (Tox21)
